Sampled rows, rich in hits. Any-hit rate of the full collection: about 4%.
PAX8 inh HTS: inhibitors of PAX8-driven TPO luciferase reporter, primary screen, RMG-I cells, single concentration. SteadyGlo, 24 h. inhibition, % at 12.6 µM. actives 1.2% (n = 360,000). AID 652154, 2013;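 active = mean replicate inhibition at least 60% with every replicate also reaching 60%; inconclusive = only one of the two criteria is met; inactive = mean below 60% and not all replicates reaching 60%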;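 note: luciferase light reporting Pax8 driven TPO promoter activity; plate controls were median of neutral control wells for no effect and mitoxantrone controls for full effect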
CSC inhib: cancer stem cell viability inhibitors, primary screen, luminescence; inhibition, % at 7.5 µM; AID 2717, 2010; cancer stem cell-like cells viability; actives 1.1% (n = 300,000); in the data active = inhibition above about 75%; inconclusive = no clear call, values can overlap the other calls; tested in HMLE shEcad cells
Shn3 3UTR inh: reduction of Shn3 3'UTR firefly luciferase signal, primary screen, Schnurri-3 inhibitor project, cell-based, Clone20 osteoblasts, set 2; inhibition, % at 12.5 µM; actives 0.52% (n = 360,000); Clone20 osteoblast Shn3 3'UTR firefly luciferase, 24 h;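 active = mean inhibition of at least 75% with every replicate also reaching 75%; inconclusive = mean inhibition at least 75% but some replicate below; inactive = mean inhibition below 75%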;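 note: 0% = median of neutral control wells and 100% = pilot-screen positive control compound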
Mdm2-MdmX inh: inhibitors of human Mdm2-MdmX association, primary screen, cell-based, luminescence, split luciferase, SaOS-2, uHTS. actives 3% (n = 330,000). SaOS-2 split-luciferase Mdm2/MdmX complementation. inhibition, % at 8 µM;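 active = inhibition of at least 50% at 8 µM in the primary screen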
Target sequence (O15151 whole entry, looked up): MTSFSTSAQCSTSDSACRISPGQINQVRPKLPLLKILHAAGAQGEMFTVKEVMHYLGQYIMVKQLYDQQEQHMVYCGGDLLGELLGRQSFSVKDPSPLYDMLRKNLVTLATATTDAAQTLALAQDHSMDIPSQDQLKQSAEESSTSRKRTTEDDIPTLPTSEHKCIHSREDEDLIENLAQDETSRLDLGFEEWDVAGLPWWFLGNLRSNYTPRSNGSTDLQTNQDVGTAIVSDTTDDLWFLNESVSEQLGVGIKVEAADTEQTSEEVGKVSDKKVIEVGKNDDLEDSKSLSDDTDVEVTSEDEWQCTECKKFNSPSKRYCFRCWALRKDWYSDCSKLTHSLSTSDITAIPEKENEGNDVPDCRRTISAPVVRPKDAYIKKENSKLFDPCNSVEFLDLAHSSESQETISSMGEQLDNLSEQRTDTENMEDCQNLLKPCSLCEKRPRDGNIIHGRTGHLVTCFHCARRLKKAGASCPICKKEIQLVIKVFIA
Target sequence (Q00987 whole entry, looked up): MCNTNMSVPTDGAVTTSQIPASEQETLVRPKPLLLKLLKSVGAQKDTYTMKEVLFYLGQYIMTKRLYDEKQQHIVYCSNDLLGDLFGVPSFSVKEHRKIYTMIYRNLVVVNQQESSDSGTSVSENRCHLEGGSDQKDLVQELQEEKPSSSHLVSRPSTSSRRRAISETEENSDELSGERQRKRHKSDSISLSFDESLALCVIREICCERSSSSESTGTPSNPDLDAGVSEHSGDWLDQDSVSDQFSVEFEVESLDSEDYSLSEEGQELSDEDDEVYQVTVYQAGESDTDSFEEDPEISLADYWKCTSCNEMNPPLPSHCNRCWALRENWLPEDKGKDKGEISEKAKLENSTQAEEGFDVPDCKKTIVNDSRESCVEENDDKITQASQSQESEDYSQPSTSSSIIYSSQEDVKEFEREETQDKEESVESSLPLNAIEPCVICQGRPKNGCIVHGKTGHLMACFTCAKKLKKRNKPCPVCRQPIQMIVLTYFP
Gli-Sufu antag: Gli-Sufu pathway antagonists, primary screen, luciferase luminescence, Sufu-KO-LIGHT cells, uHTS; Sufu-KO-LIGHT fibroblasts, Gli luciferase reporter luminescence; AID 588413, 2011; actives 0.74% (n = 340,000); inhibition, % at 5 µM;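 active = inhibition above about 55%, limit read from the data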;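 note: 0% = DMSO-treated cells and 100% = wells with medium but no cells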
Beta apoptosis: inhibitors of cytokine-induced beta cell apoptosis, primary screen, luminescence; INS-1E cytokine-induced death, ATP luminescence, 48 h; percent of positive-control rescue, neutral wells zero; AID 435005, 2010; protection from apoptosis, % (test concentration not listed); actives 0.8% (n = 300,000);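 active = Every replicate reaches about 75%, or at least half do and their mean reaches it too, limit read from the data; inconclusive = At least half of replicates reach the limit but their mean does not; inactive = Under half of replicates reach the limit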;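 note: 0% = cytokine-treated negative control wells and 100% = positive control rescue; higher means more ATP so stronger rescue from cytokine killing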
Mdm2 MdmX conf: Mdm2-MdmX complex disruptors, retested hits, confirmation, luminescence, single concentration. shares compounds with Mdm2-MdmX inh. Mdm2-MdmX binding, luminescent assay. inhibition, % at 8 µM. actives 55% (n = 10,000); in the data active = inhibition above about 40%
Full FLuc ctr: full-length luciferase signal inhibition, confirmation, counter-screen for Mdm2/MdmX interaction inhibitor project, cell-based, single concentration, SaOS-2 | shares compounds with Mdm2-MdmX inh | SaOS-2 full-length luciferase counterscreen, luminescence | inhibition, % at 8 µM | actives 77% (n = 6,200);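 active = mean inhibition at 8 µM reaching about 37%, which flags the compound as non-specific, limit read from the data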;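 note: p53-null SaOS-2 cells with luciferase driven by a doxycycline-inducible promoter; compound on cells about two nights before reading with doxycycline added after day one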
* marks the source's active call; other numbers are inactive results; ? = inconclusive; nt = not tested or not shown.

SMILES	PAX8 inh HTS	CSC inhib	Shn3 3UTR inh	Mdm2-MdmX inh	Gli-Sufu antag	Beta apoptosis	Mdm2 MdmX conf	Full FLuc ctr
CC(C)NC[C@@H]1[C@@H](c2ccc(C3=CCCCC3)cc2)[C@H](CO)N1C(=O)NC(C)C	23	nt	nt	nt	nt	nt	nt	nt
Cc1ccc(-c2csc(NC(=O)CSc3nc4ccccc4[nH]3)n2)cc1	-22	nt	11	nt	-34	nt	nt	nt
CCN1C(=O)[C@@H]2[C@@H](c3ccc(-c4ccc(Cl)c(Cl)c4)c(OC)c3)N3CCCC[C@@]3(C(=O)OC)[C@@H]2C1=O	22	16	-2	53*	10	14	17	nt
COc1ccc(-c2ccc(=O)n(CC(=O)NC3CCc4ccccc43)n2)cc1OC (stereo unspecified)	-7	0	5	6	3	-2	nt	nt
COc1ccc(CSCC(=O)N/N=C/c2ccccc2O)cc1	20	9	32	57*	-6	-10	36	65*
COc1ccc(/C=C2\SC(=S)N(CCCC(=O)Nc3ccccn3)C2=O)cc1OC	42	30	5	63*	8	-11	52*	76*
CC(=O)/C(C#N)=C1\NC(=O)C(Cc2ccccc2Cl)S1 (stereo unspecified)	-1	-2	12	87*	2	-5	91*	30
Fc1ccccc1N1CCN(c2ncnc3[nH]ncc23)CC1	nt	-2	14	63*	-16	-3	25	nt
CCOC(=O)c1c2ccc(OCC(=O)N/N=C/c3ccc(C)cc3)cc2n2ccccc12	nt	114*	23	84*	13	62	79*	107*
N/C(=N\OC(=O)c1ccc2c(c1)OCO2)c1ccc(Cl)cc1	nt	-4	-60	82*	-69	3	17	nt
CSc1ncccc1C(=O)OCC(=O)c1ccc2c(c1)NC(=O)CO2	3	-2	-2	68*	-5	-12	21	nt
CNC[C@@H]1Oc2ccc(NC(=O)Cc3cn(C)c4ccccc34)cc2C(=O)N([C@H](C)CO)C[C@@H]1C	3	nt	nt	nt	nt	nt	nt	nt
C[C@@H]1CCCCO[C@H](CN(C)Cc2ccccc2)[C@@H](C)CN([C@@H](C)CO)C(=O)c2cc(NS(=O)(=O)c3ccccc3)ccc2O1	-5	nt	nt	nt	nt	nt	nt	nt
C[C@H](O)C#Cc1ccc2c(c1)O[C@@H](CN(C)C(=O)c1ccncc1)[C@H](C)CN([C@H](C)CO)S2(=O)=O	0	nt	nt	nt	nt	nt	nt	nt
CN(C)c1ccc(CCc2ccc(N)cc2)cc1	-13	26	32	8	16	1	nt	nt
CCN(CC)C(=O)[C@H]1CC(CC(=O)NC/C=C(\C)CCC=C(C)C)C(=O)N2CCc3c([nH]c4ccc(OC)cc34)[C@]12C (stereo partly specified)	59	nt	10	87*	16	nt	45*	59*
COc1ccc(C2CC(c3cccs3)=NN2C(=O)c2ccccc2)cc1OC (stereo unspecified)	-2	-2	4	17	2	-6	nt	nt
O=C(C[C@@H]1CC[C@@H]2[C@H](COC[C@H](O)CN2Cc2cccc(-c3ccncc3)c2)O1)N1CCN(c2ccccc2)CC1	18	nt	nt	nt	nt	nt	nt	nt
Cc1cc(=O)oc2cc(OCC(=O)Nc3nnc(C(C)C)s3)ccc12	nt	-8	-12	-6	3	-1	nt	nt
CC(C)C[C@H](CO)Nc1nc(Nc2cccc(Cl)c2)c2ncn(C(C)C)c2n1	9	-8	28	75*	5	4	65*	58*
Cc1ccc(C)c(CN2CCC(CNC(=O)Nc3cccc(Cl)c3C)CC2)c1	8	-4	20	41	-29	7	nt	nt
COc1cc(C2c3cc4c(cc3OC(NCc3ccccc3)C2C)OCO4)cc(OC)c1OC (stereo unspecified)	?	nt	-13	nt	42	nt	nt	nt
CCc1nccn1C(=O)c1cnn2c(C(F)F)cc(-c3ccc(C)cc3)nc12	19	38	46	61*	39	-33	19	nt
CCN(c1ccccc1)S(=O)(=O)c1ccc(C(=O)N(CCCN(C)C)c2nc3cc4c(cc3s2)OCO4)cc1	8	5	6	65*	35	-13	49*	48*
O=C(N[C@@H]1C=C[C@H](CC(=O)N2CCCCC2)O[C@@H]1CO)c1ccccn1	-4	nt	nt	nt	nt	nt	nt	nt
SMILES	PAX8 inh HTS	CSC inhib	Shn3 3UTR inh	Mdm2-MdmX inh	Gli-Sufu antag	Beta apoptosis	Mdm2 MdmX conf	Full FLuc ctr
CC(C)NC(=O)N(C)C[C@H]1Oc2ccc(NC(=O)Cc3ccccc3)cc2C(=O)N([C@@H](C)CO)C[C@@H]1C	2	nt	nt	nt	nt	nt	nt	nt
O=S(=O)(c1ccccc1)N1CCCCN2[C@H](CO)[C@H](c3ccc(C#Cc4cccnc4)cc3)[C@H]2C1	-10	nt	nt	nt	nt	nt	nt	nt
O=C(c1ccc(CS(=O)c2ccccc2Cl)o1)N1CCN(c2ccccc2)CC1 (stereo unspecified)	12	51	10	46	20	7	nt	nt
C[C@@H]1CCCCO[C@@H](CN(C)C(=O)Nc2ccc(C(F)(F)F)cc2)[C@H](C)CN([C@@H](C)CO)C(=O)c2cc(NS(=O)(=O)c3cn(C)cn3)ccc2O1	22	nt	nt	nt	nt	nt	nt	nt
CC(C)NC(=O)N(C)C[C@@H]1Oc2ccc(NC(=O)Cc3ccccc3)cc2CC(=O)N([C@@H](C)CO)C[C@H]1C	-13	nt	nt	nt	nt	nt	nt	nt
COc1ccc(Nc2cc(C)nc3ccccc23)cc1	nt	nt	5	23	15	12	nt	nt
Cc1ccc2c(c1)-c1c(ssc1=S)C(C)(C)N2C(=O)c1ccco1	nt	48	2	57*	5	-16	37	nt
Cc1ccc(NC(=O)Cn2ncc(Cl)c(Cl)c2=O)cc1S(=O)(=O)N1CCCCC1	90*	nt	47	100*	-5	-1	85*	54*
Cn1c(=O)c(C(=O)COC(=O)c2cc(C(F)(F)F)nc3c(C(F)(F)F)cccc23)c(N)n(CC2CC2)c1=O	-17	-11	nt	77*	nt	-6	3	nt
c1nc(CCO[C@H]2CCCCO2)cc2cc3c(cc12)OCO3	5	-2	18	56*	-35	-2	35	nt
COC(=O)c1c(C)n(-c2ccc(OC)cc2)c2ccc(O)cc12	nt	nt	16	66*	-10	1	64*	20
Cc1c([N+](=O)[O-])c2ccc(O)cc2n1-c1ccccc1	-7	-11	nt	66*	-9	-16	65*	19
Cc1noc(C)c1S(=O)(=O)N(C)C[C@@H]1Oc2ccc(NC(=O)CCN3CCOCC3)cc2CC(=O)N([C@@H](C)CO)C[C@@H]1C	-1	nt	nt	nt	nt	nt	nt	nt
O=C(N/N=C/c1c[nH]c2ccccc12)c1cc(-c2ccccc2)n[nH]1	5	21	1	28	-2	4	nt	nt
